A number with no mark means an inactive call.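 How the source made its calls: active means viability loss from added drug above about 55%, and viability with drug at most 40%, in both replicates (limit read from the data, passing the limit was not always enough); inconclusive means both conditions met in only one replicate; inactive means neither replicate meets both conditions.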
experiment: reversal of MRP1-mediated doxorubicin resistance, pilot screen, H69AR cells, doxorubicin co-treatment (AID 601); settings: H69AR cells + 2 uM doxorubicin, CellTiter-Glo, 72 h; at 10 µM; active compounds read high

SMILES | differential viability (reversal)
COC(=O)c1ccc2c(c1)C(=O)N(C1CCCCC1)C2=O | 7.39%
CCOc1ccc(OCC)c(NS(=O)(=O)c2ccc3c(c2)n(C)c(=O)c(=O)n3C)c1 | 5.37%
CC(=O)OC(C(=O)NCc1ccco1)c1cccnc1 (stereo not given) | 3.39%
Cc1ccccc1CN1CCN(C(=O)c2cccc(F)c2)CC1 | 4.51%
CCN(CC)CCCN1C(=O)C(=O)/C(=C(/O)c2ccc(C)cc2)C1c1ccccn1 (stereo not given) | -1.81%
COc1ccc(CCNS(=O)(=O)c2ccc(C(=O)NCc3ccco3)cc2)cc1OC | -4.64%
O=C(Nc1ccc(Cl)c(Cl)c1)Nc1cc(C(=O)N2CCOCC2)ccc1N1CCCCC1 | 4.12%
COc1ccc(-c2coc3c(CN4CCCCC4)c(O)c(CN4CCCCC4)c(O)c3c2=O)cc1 | -0.025%
CCc1nnc(NC(=O)CSc2nnc(-c3ccoc3C)n2CC(C)C)s1 | 12.6%
O=C(O)C1C2CCC(C2)C1C(=O)NCCCn1ccnc1 (stereo not given) | 6.16%
COc1cccc2cc(C(=O)n3ccc(C)n3)c(=O)oc12 | 2.8%
CC1(C)CC(=O)c2cc(OCC(=O)N3CCN(c4ccccc4F)CC3)ccc2O1 | 2.9%
O=C(CSc1nnc(-c2ccccc2)o1)N1CCc2ccccc2C1 | 0.04%
CCS(=O)(=O)c1nc2ccccc2n1CC(=O)N1CCOCC1 | 3.73%
O=C(Cn1cnc2sc(-c3ccccc3)cc2c1=O)N1CCOCC1 | 3.61%
